Reference: PubChem BioAssay (NCATS)
Results filed as inconclusive are left out. The source made the active and inactive calls. Calls come from the whole dose curve; as a rule, active = well fitted inhibition curve with a large enough effect; inconclusive = small, poorly fitted or top-dose-only effect; inactive = flat fitted curve, though single readings scatter.

These compounds were tested on CP191 (assay: qHTS profiling for inhibitors of Plasmodium falciparum proliferation (AID 504749; note: nearly all actives have a fitted effect of over 60% in size;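 for activity, negative = inhibition: 0% = DMSO vehicle and full inhibition = artemisinin control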)). Settings: P. falciparum in erythrocytes, SYBR Green DNA, 72 h; series mostly up to 28.7 µM; activity, negative = inhibition: at the top concentration.
In short: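 SYBR Green fluorescence (ex 485 nm, em 535 nm) reports parasite DNA after 72 h compound exposure of infected red cells at 0.3% parasitemia, 2.5% hematocrit; signal normalized to 0.29 uM artemisinin and vehicle wells.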
Potency is the fitted concentration of half-maximal effect.

activity, negative = inhibition, inactive:
CCCCCCCCCCCCCCCC(=O)OC[C@H](O)[C@H]1OC[C@@H](O)[C@@H]1O 7.52%
C[C@H]1OC(OC2C(O)[C@@H](O)C(OC3C(O)[C@@H](O)C(O)O[C@@H]3CO)O[C@@H]2CO)[C@H](O)C(O)C1N[C@H]1C=C(CO)[C@@H](O)[C@H](O)C1O (stereo not given in full) 15.7%
CCN(CC)CC(=O)Nc1c(C)cc(C)cc1C -2.69%
CC(=O)N[C@H]1[C@H](O[C@@H]2c3ccc(c(Cl)c3)Oc3cc4cc(c3O[C@@H]3O[C@H](CO)[C@@H](O)[C@H](O)C3C)Oc3ccc(cc3Cl)C[C@H]3NC(=O)[C@@H](N)c5ccc(O)c(c5)Oc5cc(O)cc(c5)[C@H](NC3=O)C(=O)N[C@H]4C(=O)N[C@H]3C(=O)N[C@@H]2C(=O)N[C@@H](C(=O)O)c2cc(O)cc(O[C@H]4O[C@H](CO)[C@@H](O)C(O)[C@@H]4O)c2-c2cc3ccc2O)O[C@H](CO)[C@@H](O)[C@@H]1O (stereo not given in full) 4.19% [at 12.8 µM]
NC(=O)c1ncn(C2OC(CO)C(O)C2O)c1N (stereo not given) 7.22%
CC1(Cn2ccnn2)[C@H](C(=O)O)N2C(=O)C[C@H]2S1(=O)=O (stereo not given in full) 3.85%
CN(C)CC/C=C1\c2ccccc2COc2ccc(CC(=O)O)cc21 1.88%
CCCC(=O)O[C@]1(C(=O)COC(C)=O)CC[C@H]2C3C[C@H](F)C4=CC(=O)C=CC4(C)[C@@]3(F)[C@@H](O)CC21C (stereo not given in full) -6.18%
OCCN1CC(O)C(O)C(O)C1CO (stereo not given) 0.0691%
CC(CCC(=O)O)C1CCC2C3C(=O)C[C@@H]4CC(=O)CC[C@@]4(C)C3CC(=O)[C@]12C (stereo not given in full) -4.02%
O=C(OC[C@@H]1O[C@@](O)(COC(=O)c2cccnc2)[C@H](OC(=O)c2cccnc2)[C@H]1OC(=O)c1cccnc1)c1cccnc1 -2.45%
O=[N+]([O-])O[C@H]1CO[C@H]2[C@@H]1OC[C@H]2O 4.36%
COc1cccc(OC)c1C(=O)NC1C(=O)N2C1SC(C)(C)C2C(=O)O (stereo not given) -0.478%
NC[C@@H]1O[C@H](OC2[C@@H](CO)O[C@@H](OC3[C@H](O)[C@H](N)C[C@H](N)[C@H]3OC3O[C@H](CO)[C@@H](O)[C@H](O)[C@@H]3N)[C@H]2O)C(N)[C@H](O)[C@@H]1O (stereo not given in full) 1.99%
Cc1ccc(S(=O)(=O)NC(=O)NC(C)Cc2ccccc2)cc1 (stereo not given) 3.75%
OCCOC[C@H]1O[C@H](OCCO)[C@H](OCCO)[C@@H](OCCO)[C@@H]1OCCO (tested in a mixture with another compound) 2.29%
C[S+](C)CC[C@H](N)C(=O)O 19.9%
CC[C@@H]1/C=C(\C)C[C@H](C)C[C@H](OC)[C@H]2O[C@@](O)(C(=O)C(=O)N3CCCC[C@H]3C(=O)O[C@H](/C(C)=C/[C@@H]3CC[C@H](Cl)[C@H](OC)C3)[C@H](C)[C@@H](O)CC1=O)[C@H](C)C[C@@H]2OC 4.32%
NC(=O)C1CC2(NC(=O)NC2=O)c2cc(F)ccc2O1 (stereo not given) 8.02%
CN1[C@@H]2CC[C@@H]1CC(OC(=O)[C@H](CO)c1ccccc1)C2 (stereo not given in full) 1.77%
CCCCCCCCCCCC(=O)OCC(O)C1OCC(O)C1O (stereo not given) -3.77%
C/C1=C2/[N-]C(C(CC(N)=O)[C@@]2(C)CCC(=O)NCC(C)OP(=O)([O-])O[C@H]2[C@@H](O)[C@@H](n3cnc4cc(C)c(C)cc43)O[C@@H]2CO)[C@]2(C)N=C(/C(C)=C3N=C(/C=C4N=C1C(CCC(N)=O)C\4(C)C)[C@@H](CCC(N)=O)[C@]\3(C)CC(N)=O)[C@@H](CCC(N)=O)[C@]2(C)CC(N)=O.CC(=O)O.[Co] (stereo not given in full) -3.59%
CC1(C)OC[C@@H]2O[C@@]3(C(=O)O)OC(C)(C)O[C@@H]3[C@@H]2O1 9.96%
Cc1ccccc1N1C(=O)c2cc(N)ccc2N/C1=C\F -17.8%
O=C1C(I)=CC(=C(c2cc(I)c(O)c(I)c2)c2ccccc2C(=O)O)C=C1I 3.36%
NC(=O)NC(CCC(=O)O)C(=O)O (stereo not given) 12.8%
CC(=O)OCC(=O)[C@@]1(O)CCC2C3C[C@H](C)C4=CC(=O)C=CC4(C)C3C(O)CC21C (stereo not given in full) 2.18%
CC1(C)C2CC[C@]1(C)[C@@H](O)C2 10.6%
OCC1O[C@H](Oc2ccc(O)cc2)C(O)C(O)C1O (stereo not given in full) 1.37%
Nc1nc(F)nc2c1ncn2[C@@H]1O[C@H](CO)[C@@H](O)[C@H]1O -4.27%
CC1OC(OC2CCC3(C)C(CCC4C3CC(O)C3(C)C(C5=CC(=O)OC5)CCC43O)C2)CC(O)C1OC1CC(O)C(OC2CC(O)C(OC3OC(CO)C(O)C(O)C3O)C(C)O2)C(C)O1 (stereo not given) 3.36%
CC1OC(OCC2OC(Oc3c(-c4ccc(OCCO)c(OCCO)c4)oc4cc(OCCO)cc(O)c4c3=O)C(O)C(O)C2O)[C@@H](O)C(O)C1O (stereo not given in full) -20.4%

Potency, active:
CCCCC(=O)OCC(=O)[C@]1(O)Cc2c(O)c3c(c(O)c2[C@H](OC2CC(NC(=O)C(F)(F)F)C(O)C(C)O2)C1)C(=O)c1c(OC)cccc1C3=O (stereo not given in full) 2510 nM
C[C@H]1[C@@H](OC(=O)CCC(=O)O)OC2OC3(C)CC[C@H]4[C@H](C)CC[C@@H]1[C@@]24OO3 (stereo not given in full) 4.5 nM
COc1cc2c(cc1O)CCN[C@@]21CS[C@H]2c3c(OC(C)=O)c(C)c4c(c3C(COC1=O)N1C2C2c3c(cc(C)c(OC)c3O)CC([C@@H]1O)N2C)OCO4 (stereo not given in full) 1 nM
C[n+]1c2cc(N)ccc2cc2ccc(N)cc21 282 nM
CC[C@@]1(O)C[C@H](O[C@H]2C[C@@H](N(C)C)[C@@H](O[C@H]3C[C@@H](O)[C@@H](O[C@H]4CCC(=O)[C@@H](C)O4)[C@@H](C)O3)[C@@H](C)O2)c2c(cc3c(c2O)C(=O)c2c(O)cccc2C3=O)[C@H]1C(=O)OC 199 nM
CCC(C(=O)O)C1OC(C(C)C(O)C(C)C(=O)C(CC)C2OC3(C=CC(O)C4(CCC(C)(C5CCC(O)(CC)C(C)O5)O4)O3)C(C)CC2C)C(C)CC1C (stereo not given) 100 nM
COC1CC2CCC(C)[C@](O)(O2)C(=O)C(=O)N2CCCCC2C(=O)OC(C(C)CC2CCC(O)C(OC)C2)CC(=O)C(C)/C=C(/C)C(O)C(OC)C(=O)C(C)CC(C)C=CC=C/C=C\1C (stereo not given in full) 2510 nM
CN[C@H](C)CCC=C(C)C 708 nM
